{
  "source": "PubChem BioAssay (Tox21)",
  "note": "Records with an inconclusive call do not appear. Activity calls are given as the source filed them. Calls come from the whole dose curve. % is set by controls: 0 for no effect and ±100 for the full control effect; potency is the fitted concentration of half-maximal effect.",
  "data": [
    {"assay": "qHTS assay for small molecule agonists of the antioxidant response element (ARE) signaling pathway - cell viability counter screen (AID 743203); note: nearly all actives have a fitted effect of over 55% in size", "settings": "ARE-bla HepG2 viability, CellTiter-Glo luminescence, 16 h; series mostly up to 73.3 µM; viability change, negative = cytotoxic: at the top concentration", "from_the_text": "National Center for Advancing Translational Sciences [NCATS]\nNIH Chemical Genomics Center [NCGC]\nU.S. Environmental Protection Agency [EPA]\nNational Institutes of Environmental Health Sciences [NIEHS]\nNational Toxicology Program [NTP]\nU.S. Food and Drug Administration [FDA]\nOxidative stress has been implicated in the pathogenesis of a variety of diseases ranging from cancer to neurodegeneration. The antioxidant response element (ARE) signaling pathway plays an important role in the amelioration of oxidative stress. The CellSensor ARE-bla HepG2 cell line (Invitrogen) can be used for analyzing the Nrf2/antioxidant response signaling pathway. Nrf2 (NF-E2-related factor 2) and Nrf1 are transcription factors that bind to AREs and activate these genes. The CellSensor ARE-bla Hep G2 cell line contains a beta-lactamase reporter gene under control of the Antioxidant Response Element (ARE) stably integrated into HepG2 cells. The activation of the report gene under culture conditions can be detected by fluorescence intensity. This cell line has been used to screen the Tox21 10K compound library to identify agonists that induce oxidative stress. The cytotoxicity of the Tox21 compound library against the ARE-bla cell line was tested in parallel by measuring the cell viability using CellTiter-Glo assay (Promega, Madison, WI) in the same wells.\nTox21 Assay Protocol Summary:\nARE-bla HepG2 cells were dispensed at 2,000 cells/5 ul/well in 1536-well white wall/solid bottom plates using a Multidrop Combi (ThermoFisher Scientific, Waltham, MA) dispenser. After the assay plates were incubated at 37C/5% CO2 for 5 hrs, 23 nL of compounds dissolved in DMSO, positive controls or DMSO only was transferred to the assay plate by a pintool work station (Kalypsys, San Diego, CA). The plates were incubated at 37C/5% CO2 for 16 hrs, followed by addition of 4 ul/well of CellTiter-Glo reagent into the assay plates using a Flying Reagent Dispenser (Aurora Discovery, San Diego, CA). After 30 min incubation at room temperature, the luminescence intensity in the assay plates was measured using a ViewLux (PerkinElmer, Shelton, CT) plate reader.", "values": [
      {"smiles": "COCCO", "viability change, negative = cytotoxic": "9.78% (inactive)"},
      {"smiles": "C=CCCCCCC", "viability change, negative = cytotoxic": "2.52% (inactive)"},
      {"smiles": "Cc1c(Cn2ccnc2)c2ccccc2n1CCC(=O)O", "viability change, negative = cytotoxic": "6.33% (inactive)"},
      {"smiles": "Cc1cc(CC(=O)O)c(C)n1-c1ccc(Cl)cc1", "viability change, negative = cytotoxic": "4.92% (inactive)"},
      {"smiles": "CC(=O)N(O)CCCCCNC(=O)CCC(=O)N(O)CCCCCNC(=O)CCC(=O)N(O)CCCCCN", "viability change, negative = cytotoxic": "-3.49% (inactive)"},
      {"smiles": "CN1CCN(C2=Nc3cc(Cl)ccc3Nc3ccccc32)CC1", "viability change, negative = cytotoxic": "-11% (inactive)"},
      {"smiles": "Cc1cccc(Oc2ccccc2)c1", "viability change, negative = cytotoxic": "2.87% (inactive)"},
      {"smiles": "COc1ccc([C@@H]2Sc3ccccc3N(CCN(C)C)C(=O)[C@@H]2OC(C)=O)cc1", "viability change, negative = cytotoxic": "2.04% (inactive)"},
      {"smiles": "CC[C@H](C)[C@@H](C(=O)O)n1sc2ccccc2c1=O", "viability change, negative = cytotoxic": "-3.62% (inactive)"},
      {"smiles": "CC1=CCC(C(C)C)C=C1", "note": "(stereo not given)", "viability change, negative = cytotoxic": "-16.1% (inactive)"},
      {"smiles": "CCOC(=S)SSC(=S)OCC", "viability change, negative = cytotoxic": "2.98% (inactive)"},
      {"smiles": "C=CC(=O)OCCOC(=O)CCC(=O)O", "viability change, negative = cytotoxic": "0.479% (inactive)"},
      {"smiles": "CCCCCCCCCCCCCCCC(=O)OC/C=C(C)/C=C/C=C(C)/C=C/C1=C(C)CCCC1(C)C", "viability change, negative = cytotoxic": "0.0871% (inactive)"},
      {"smiles": "Nc1ccc(C(=O)N2CC3CC(CN(Cc4ccccc4)C3)C2)cc1", "viability change, negative = cytotoxic": "-2.92% (inactive)"},
      {"smiles": "COCCOCCOCCOCCOC", "viability change, negative = cytotoxic": "-6.44% (inactive)"},
      {"smiles": "CCCCCOC(=O)c1ccc(O)cc1", "viability change, negative = cytotoxic": "-19.2% [at 94.8 µM] (inactive)"},
      {"smiles": "NC1CCN(c2nc3c(cc2F)c(=O)c(C(=O)O)cn3-c2ccc(F)cc2F)C1", "note": "(stereo not given)", "viability change, negative = cytotoxic": "12.1% (inactive)"},
      {"smiles": "CCCCCCOC(=O)CCC", "viability change, negative = cytotoxic": "-0.651% (inactive)"},
      {"smiles": "CN(C)CCCNCCCN", "viability change, negative = cytotoxic": "5.49% (inactive)"},
      {"smiles": "CCCCCOC(=O)COc1cc(N2C(=O)C3=C(CCCC3)C2=O)c(F)cc1Cl", "viability change, negative = cytotoxic": "0.548% (inactive)"},
      {"smiles": "CCCCOC(O)CC", "note": "(stereo not given)", "viability change, negative = cytotoxic": "-9.05% (inactive)"},
      {"smiles": "Cc1cc(C)c(S(=O)(=O)O)cc1N=Nc1cc(S(=O)(=O)O)c2ccccc2c1O", "viability change, negative = cytotoxic": "4.5% (inactive)"},
      {"smiles": "C1=Cc2ccccc2C1", "viability change, negative = cytotoxic": "-3.48% (inactive)"},
      {"smiles": "CC(C)NCC(O)c1cc(O)cc(O)c1", "note": "(stereo not given)", "viability change, negative = cytotoxic": "-7.86% (inactive)"},
      {"smiles": "CC(Cc1cccc(C(F)(F)F)c1)NCCOC(=O)c1ccccc1", "note": "(stereo not given)", "Potency": "23.7 µM (active)"},
      {"smiles": "CC(=O)/C(C)=C/C1C(C)=CCCC1(C)C", "note": "(stereo not given)", "viability change, negative = cytotoxic": "5.03% (inactive)"},
      {"smiles": "C=CC(C)(CCC=C(C)C)OC(=O)c1ccccc1", "note": "(stereo not given)", "viability change, negative = cytotoxic": "-25.3% (inactive)"},
      {"smiles": "Oc1ccc(Cc2ccccc2)cc1", "viability change, negative = cytotoxic": "-25.6% (inactive)"},
      {"smiles": "O=C(O)[C@@H]1[C@H]2C[C@H]3c4[nH]c5ccccc5c4CCN3C[C@@H]2CC[C@@H]1O", "viability change, negative = cytotoxic": "4.36% (inactive)"},
      {"smiles": "OCC1CC2CC1C1CCC(CO)C21", "note": "(stereo not given)", "viability change, negative = cytotoxic": "-4.88% (inactive)"},
      {"smiles": "N#Cc1c(F)cccc1F", "viability change, negative = cytotoxic": "9.01% (inactive)"},
      {"smiles": "C=Cc1c(C)c2cc3[nH]c(cc4nc(cc5nc(cc1[nH]2)C(C)=C5CCC(=O)O)C(CCC(=O)O)=C4C)c(C)c3C=C", "viability change, negative = cytotoxic": "1.45% (inactive)"},
      {"smiles": "CN1CCC(=C2c3ccccc3CCc3sccc32)CC1", "viability change, negative = cytotoxic": "-16.2% (inactive)"},
      {"smiles": "O=S(=O)(O)c1ccc(O)c2ncccc12", "viability change, negative = cytotoxic": "8.35% (inactive)"},
      {"smiles": "Cc1ccc(C(N)=O)cc1N", "viability change, negative = cytotoxic": "6.7% (inactive)"},
      {"smiles": "O=C(O)c1cccc(N(Cc2cccnc2)c2ccc(OC(F)F)c(OC(F)F)c2)c1", "viability change, negative = cytotoxic": "-12% (inactive)"},
      {"smiles": "CN(C)C/C=C(/c1ccc(Br)cc1)c1cccnc1", "viability change, negative = cytotoxic": "0.895% (inactive)"},
      {"smiles": "O=CNc1ccccc1", "viability change, negative = cytotoxic": "6.8% [at 94.8 µM] (inactive)"},
      {"smiles": "Nc1nc(N)c(-c2ccccc2)s1", "viability change, negative = cytotoxic": "-2.71% (inactive)"},
      {"smiles": "SC1CCCC1", "viability change, negative = cytotoxic": "2.41% (inactive)"}
    ]}
  ]
}
